Test results as given in PubChem BioAssay (NCI).
Compounds without any hit were thinned out: in the full panel of roughly 79,000, 15% have a hit. A number with no mark means an inactive call. Activity calls are given as the source filed them. No stated cut-off is given here; in the data, active means growth inhibition above about 70%; inactive means the rest.

What was measured:
[1] = NCI Yeast Anticancer Drug Screen. Data for the rad50 strain (AID 155);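 further: 0% = growth of vehicle-only cultures of the same strain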; conditions: S. cerevisiae rad50 strain growth inhibition; at 50.0 µM; hits give high values
Outline: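 Inhibition values express reduced yeast growth in compound-treated cultures relative to vehicle-treated controls.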

[2] = NCI Yeast Anticancer Drug Screen. Data for the mec2-1 strain (AID 157); conditions: S. cerevisiae mec2-1 strain, at 50.0 µM, hits give high values
Outline: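 Using mec2-1 yeast: add compound, measure growth, express inhibition versus vehicle-treated cultures.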

[3] = NCI Yeast Anticancer Drug Screen. Data for the sgs1 mgt1 strain (AID 161);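 further: 0% = growth of cultures given vehicle only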; conditions: S. cerevisiae sgs1 mgt1 strain, at 50.0 µM, hits give high values
Outline: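 Percent growth inhibition was derived by comparing compound-exposed mutant yeast with vehicle-exposed cultures. The strain carries alterations in DNA damage repair.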

[4] = NCI Yeast Anticancer Drug Screen. Data for the cln2 rad14 strain (AID 165);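 further: 0% = growth equal to vehicle treated cultures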; conditions: S. cerevisiae cln2 rad14 strain, at 50.0 µM, hits give high values
Outline: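 Yeast strain cln2 rad14, bearing defects in cell cycle control and DNA repair, serves as the test system; values reflect growth inhibition compared with vehicle.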

[5] = NCI Yeast Anticancer Drug Screen. Data for the bub3 strain (AID 167); conditions: S. cerevisiae bub3 mutant strain, at 50.0 µM, hits give high values
Outline: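 Steps: expose the mutant yeast strain to compound; grow alongside vehicle-treated cultures; measure growth; express inhibition against the vehicle cultures.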

[6] = NCI Yeast Anticancer Drug Screen. Data for the mlh1 rad18 strain (AID 175); conditions: S. cerevisiae mlh1 rad18 strain growth inhibition; at 50.0 µM; hits give high values
Outline: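 Steps: expose repair-defective yeast to compound; measure growth; express inhibition against vehicle-treated controls.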

Row | SMILES | growth inhibition [1] | growth inhibition [2] | growth inhibition [3] | growth inhibition [4] | growth inhibition [5] | growth inhibition [6]
1 | Cc1cc(Br)ncc1[N+](=O)[O-] | -12.8% | 3.3% | -1.25% | -6% | -3.7% | -7.6%
2 | Cc1ccc(S(=O)(=O)OCC2C(c3ccccc3)CCC(c3ccccc3)C2COS(=O)(=O)c2ccc(C)cc2)cc1 (stereo unspecified) | -5.6% | -5.4% | -16.1% | -28.6% | 4.25% | 4.45%
3 | CCCCCCCCCCCCSSC(=S)OC(C)C | 46.7% | 37.7% | 45.5% | 16.9% | 43.6% | 44.5%
4 | CCCCCCCCCC(C)(O)C(N)=O (stereo unspecified) | 15.1% | -6.15% | 13.2% | -21.6% | -5.65% | 9.65%
5 | O=C(NCCCCCCCCCCNC(=O)C12CC3CC(CC(C3)C1)C2)C12CC3CC(CC(C3)C1)C2 | -1.5% | -5.15% | 2.3% | 14.7% | -2.1% | -14.5%
6 | COc1cc2c(cc1OC)C(=O)N(c1ccc(OCCN3CCCC3)cc1)C2=O | -20.7% | -17.9% | 4.7% | 19.4% | 15.8% | -10.4%
7 | CC1(C)OC(COCCOCCCCCO)C(COCCOCCCCCO)O1 (stereo unspecified) | 7.1% | 3.75% | 6.2% | 17.9% | -3.05% | 6.7%
8 | COc1ccc(NC(C)=O)c(C(O)CCNC(C)=O)c1 (stereo unspecified) | -14.1% | -13.3% | -25.9% | -7.8% | -40.1% | -28.5%
9 | NC1=Nc2ccccc2Sc2nnc(-c3ccc(Cl)cc3)n21 | 1.75% | -3.25% | -11.8% | -3.3% | -15.2% | 4.6%
10 | CCCCCOP(=O)(OCCCCC)C(c1ccccc1)c1ccccc1 | 1% | -44.9% | -4.15% | -33.4% | 9.5% | -11.9%
11 | NNC(=O)CC(=O)Nc1ccccc1F | -7.9% | -16.9% | -6.4% | 7.15% | 0.85% | -2.85%
12 | Nc1nc(N)c(-c2ccc(Cl)cc2)c(CNc2cccc([N+](=O)[O-])c2)n1 | 90.9% (active) | 91.3% (active) | 97.7% (active) | 95% (active) | 98.1% (active) | 99.2% (active)
13 | O=[N+]([O-])c1ccc(-c2nnc(C34CC5CC(CC(C5)C3)C4)o2)cc1 | -26.7% | -1.2% | -13.4% | -5.9% | -11.2% | -30.1%
14 | CSc1ncc2c(C#N)c3sc4ccccc4n3c(=O)c2n1 | 14.8% | -8.05% | 32.4% | 12.4% | 26.5% | -21.1%
15 | COc1ccc(C(=O)c2cccc(C(=O)c3ccc(OC)cc3)c2)cc1 | -13.1% | -19.4% | -3.5% | -0.9% | -13.5% | -4.15%
16 | COc1cccc(C(=O)C(CCC#N)c2ccccc2)c1 (stereo unspecified) | 24.8% | 18.5% | 31.4% | 20.9% | 42.8% | 9.75%
17 | COc1cccc(NC(=O)C(=O)C(C(C)=O)c2nc3ccc(Cl)cc3[nH]c2=O)c1 (stereo unspecified) | -16.3% | 3.7% | -19.2% | 15.4% | 2.25% | -5.4%
18 | CC(C)c1ccc(/C=C/C(=O)c2ccc([N+](=O)[O-])cc2)cc1 | 9.75% | 2.2% | 11.7% | -13.3% | 20.9% | 3.15%
19 | CCCCCOC(=O)Nc1ccc(OCC)cc1 | -9.15% | -4.95% | -3.15% | -21.9% | -1.3% | -4.25%
20 | O=S(=O)(O)c1cccc2nsnc12 | -0.35% | -2.05% | -3.6% | 13.1% | 9.5% | -1.3%
21 | COc1cccc(N2C(=O)C3c4[nH]c5ccccc5c4C4CCCC4C3C2=O)c1 (stereo unspecified) | -36.5% | -47.4% | -20.8% | -8.15% | -50% | -22.4%

Row | SMILES | growth inhibition [1] | growth inhibition [2] | growth inhibition [3] | growth inhibition [4] | growth inhibition [5] | growth inhibition [6]
22 | CCOC(OCC)C1CC=CCC1 (stereo unspecified) | 0.1% | -1.65% | -6.7% | -13.1% | -6.4% | -0.95%
23 | CO/C=C/CCCNCc1ccccc1 | -4.5% | -27.4% | 20.6% | 9.7% | 6.3% | 1.2%
24 | COc1cccc(C=Nc2cc(C)ccn2)c1O.COc1cccc(C=Nc2cc(C)ccn2)c1O.[Cu] | 3.45% | -7.75% | 9.75% | 14.2% | -11.6% | 38.6%
25 | CCCCCC/C=N\OC(N)=O | 12.9% | 15.2% | -4.9% | -12.9% | 3.35% | 11.8%
26 | CN1CCn2c(Br)ccc2C1=O | 13.6% | -11.6% | -1.55% | 8.45% | 2.65% | -3.3%
27 | CCCCCCCCCCCCCCCCS(=O)(=O)N/N=C(/c1ccccc1Cl)N1CCOCC1 | -10.6% | -35.4% | -7.1% | 16.4% | -22.6% | -6.75%
28 | CC(C)NC(=O)CS(=O)(=O)c1ccc(N)cc1 | -2.3% | -11.8% | 2.1% | -0.3% | 30% | 7.7%
29 | Cn1c(=O)c2[nH]c(SCc3ccccn3)nc2n(C)c1=S | 6.05% | -42.5% | -20.9% | -47.1% | -26.6% | 13.4%
30 | C/C(=N\O)c1ccc2[nH]c(C)cc(=O)c2c1 | 2.95% | 5.7% | -5.45% | -32.9% | -1.15% | 12.7%
31 | CCN(CC)C(=O)COc1ccc(Cl)cc1C(C)C | -17.9% | -16.8% | 1.35% | -2.45% | 14.9% | -31.4%
32 | CCOC(=O)c1[nH]cnc1N | -17.1% | 11.1% | -2.55% | -46.1% | 1.15% | -3.65%
33 | Cc1ncc([N+](=O)[O-])n1CCNC(=O)CCn1ccnc1[N+](=O)[O-] | 10.2% | -43.7% | -49.6% | 1.1% | -18.7% | -22.9%
34 | CC1OC(c2c(Cl)cccc2[N+](=O)[O-])OC1C (stereo unspecified) | 3.5% | -9.2% | 5.6% | 0.5% | -7.6% | 20%
35 | CC1(C)Oc2ccc3ccccc3c2C(c2ccc(O)cc2)=C1c1ccccc1 | -51.5% | -11% | 5.2% | 7.75% | -3.1% | -20.6%
36 | Cc1nc2ccccc2s1 | 25.1% | 48.2% | 7.9% | 29% | -1.35% | 4.05%
37 | CC(CCc1cccc2ccccc12)C(=O)O (stereo unspecified) | 29.6% | 30.4% | 28.9% | 26.1% | 30.3% | 43.3%
38 | CC(=O)c1ccc(I)cc1 | 5.15% | -11.7% | 24.6% | 13.8% | 14.1% | 18.1%
39 | O=S(=O)(c1ccccc1)N1CCC1c1ccccc1 (stereo unspecified) | -11.3% | -3.9% | -8.8% | 21.9% | 9.3% | 0.8%
40 | O=C1NC(=O)/C(=C/CCCO)N1 | 2.85% | -5.3% | -10.4% | -8.95% | -0.25% | -6.6%
41 | CS(=O)(=O)OCC1OC(n2ccc(NC(=O)c3ccccc3)nc2=O)CC1OS(C)(=O)=O (stereo unspecified) | 0.5% | -16.9% | -5.8% | -11.7% | -14.8% | -4%
